Data from PubChem BioAssay (EPA / NIEHS).
Activity calls are given as the source filed them. Rule for the calls: active = hit-call score of the fitted dose curve at least 0.9, where 1 is the maximum; inactive = score below 0.9.

Key:
[1] = BSK_hDFCGF_SRB: Viability Assessment in the BioMAP Diversity Plus: hDFCGF Assay (AID 2283061); conditions: primary human foreskin fibroblasts;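 note: cells exposed to compound for 24 h before the read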
Procedure, shortened: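 Primary human foreskin fibroblasts; 24 h post-dose; fixed 10% TCA, stained 0.1% SRB, A560 read; total protein as overt cytotoxicity measure; curves fit bidirectionally vs DMSO control.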

[2] = read-out: TIMP metallopeptidase inhibitor 1 (TIMP1), TIMP1 (gene 7076); assay: BSK_hDFCGF_TIMP1: BioMAP Diversity Plus: hDFCGF Assay for TIMP metallopeptidase inhibitor 1 (TIMP1) Biomarker Activity (AID 2283062); conditions: primary human foreskin fibroblasts; actives raise or lower the signal
Procedure, shortened: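 ELISA readout of TIMP-1 from human dermal foreskin fibroblast cultures 24 h post-dosing. Curves were fitted in both directions against DMSO baseline, with SRB total-protein staining in parallel cultures as a cytotoxicity check.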

[3] = read-out: Monokine induced gamma interferon (MIG), CXCL9 (gene 4283); assay: BSK_hDFCGF_MIG: BioMAP Diversity Plus: hDFCGF Assay for Monokine induced gamma interferon (MIG) Biomarker Activity (AID 2283063); conditions: primary human foreskin fibroblasts; actives raise or lower the signal
Procedure, shortened: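 Fibroblasts (human foreskin, primary) dosed, 24 h, MIG by ELISA; fit bidirectional vs DMSO.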

[4] = read-out: Matrix Metallopeptidase 1 (MMP1), MMP1 (gene 4312); assay: BSK_hDFCGF_MMP1: BioMAP Diversity Plus: hDFCGF Assay for Matrix Metallopeptidase 1 (MMP1) Biomarker Activity (AID 2283064); conditions: primary human foreskin fibroblasts; actives raise or lower the signal
Procedure, shortened: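 MMP1 levels quantified by ELISA 24 h after dosing human dermal fibroblast cultures, with parallel SRB total-protein staining for overt cytotoxicity. Data fitted in both directions against DMSO baseline.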

[5] = read-out: Vascular cell adhesion molecule 1 (VCAM1), VCAM1 (gene 7412); assay: BSK_hDFCGF_VCAM1: BioMAP Diversity Plus: hDFCGF Assay for Vascular cell adhesion molecule 1 (VCAM1) Biomarker Activity (AID 2283065); conditions: primary human foreskin fibroblasts; actives raise or lower the signal;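 for AC50: VCAM-1 protein level quantified by ELISA after 24 h chemical exposure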
Procedure, shortened: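 ELISA read-out of VCAM-1 on human skin fibroblasts, 24 h post-dose; gain or loss of signal fitted bidirectionally against DMSO baseline.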

[6] = read-out: Plasminogen activator inhibitor-1 (PAI1), SERPINE1 (gene 5054); assay: BSK_hDFCGF_PAI1: BioMAP Diversity Plus: hDFCGF Assay for Plasminogen activator inhibitor-1 (PAI1) Biomarker Activity (AID 2283066); conditions: primary human foreskin fibroblasts; actives raise or lower the signal
Procedure, shortened: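 Human skin fibroblast cultures receive chemical for 24 h before PAI-1 is measured by ELISA; signal changes are fitted bidirectionally against DMSO-treated wells.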

[7] = read-out: Intercellular Adhesion Molecule 1 (ICAM1), ICAM1 (gene 3383); assay: BSK_KF3CT_ICAM1: BioMAP Diversity Plus: KF3CT Assay for Intercellular Adhesion Molecule 1 (ICAM1) Biomarker Activity (AID 2283067); conditions: primary human keratinocytes with fibroblasts; actives raise or lower the signal
Procedure, shortened: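 ELISA readout of ICAM-1; KF3CT human skin co-culture (keratinocytes + foreskin fibroblasts), 24 h post-dose; gain/loss fit vs DMSO baseline.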

[8] = read-out: Interferon-gamma inducible Protein 10 (IP10), CXCL10 (gene 3627); assay: BSK_KF3CT_IP10: BioMAP Diversity Plus: KF3CT Assay for Interferon-gamma inducible Protein 10 (IP10) Biomarker Activity (AID 2283068); conditions: primary human keratinocytes with fibroblasts; actives raise or lower the signal
Procedure, shortened: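 ELISA read-out of IP-10 after 24 h chemical dosing of human skin primary co-culture (keratinocytes, foreskin fibroblasts). Gain or loss of signal relative to DMSO, bidirectional curve fit.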

[9] = BSK_KF3CT_SRB: Viability Assessment in the BioMAP Diversity Plus: KF3CT Assay (AID 2283069); conditions: primary human keratinocytes with fibroblasts;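 note: total protein by sulforhodamine B staining as a cytotoxicity measure; read 24 h after compound addition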
Procedure, shortened: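 Cytotoxicity was gauged by SRB staining (0.1% SRB, 10% TCA fixation, 560 nm) of parallel cultures at 24 h. The cells were primary human skin keratinocytes co-cultured with fibroblasts, and activity was fitted in both directions against DMSO.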

[10] = read-out: Interleukin-1 alpha (IL1a), IL1A (gene 3552); assay: BSK_KF3CT_IL1a: BioMAP Diversity Plus: KF3CT Assay for Interleukin-1 alpha (IL1a) Biomarker Activity (AID 2283070); conditions: primary human keratinocytes with fibroblasts; actives raise or lower the signal
Procedure, shortened: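 IL-1a was detected by ELISA 24 h after chemical treatment of a co-culture of human skin keratinocytes and foreskin fibroblasts. Gain or loss of signal was fitted against the DMSO baseline.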

[11] = read-out: TIMP metallopeptidase inhibitor 2 (TIMP2), TIMP2 (gene 7077); assay: BSK_KF3CT_TIMP2: BioMAP Diversity Plus: KF3CT Assay for TIMP metallopeptidase inhibitor 2 (TIMP2) Biomarker Activity (AID 2283071); conditions: primary human keratinocytes with fibroblasts; actives raise or lower the signal
Procedure, shortened: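 Measurements come from ELISA detection of TIMP-2 at 24 hours in a dosed human keratinocyte and foreskin fibroblast co-culture. DMSO serves as negative control and baseline.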

[12] = read-out: Transforming growth factor beta 1 (TGFb1), TGFB1 (gene 7040); assay: BSK_KF3CT_TGFb1: BioMAP Diversity Plus: KF3CT Assay for Transforming growth factor beta 1 (TGFb1) Biomarker Activity (AID 2283072); conditions: primary human keratinocytes with fibroblasts; actives raise or lower the signal
Procedure, shortened: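 TGF-b1 ELISA on a 24 h dosed co-culture of human keratinocytes and foreskin fibroblasts; cytotoxicity tracked in parallel cultures by SRB staining.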

[13] = read-out: C-C motif chemokine 2 (Homo sapiens) (UniProt P13500); assay: BSK_KF3CT_MCP1: BioMAP Diversity Plus: KF3CT Assay for Monocyte Chemoattractant Protein 1 (MCP1/CCL2) Biomarker Activity (AID 2283073); conditions: primary human keratinocytes with fibroblasts; actives raise or lower the signal
Procedure, shortened: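 KF3CT skin co-culture (keratinocytes/foreskin fibroblasts), 24 h post-dose; MCP-1 by ELISA; gain/loss of signal fit bidirectionally vs DMSO baseline.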

[14] = read-out: Matrix Metallopeptidase 9 (MMP9), MMP9 (gene 4318); assay: BSK_KF3CT_MMP9: BioMAP Diversity Plus: KF3CT Assay for Matrix Metallopeptidase 9 (MMP9) Biomarker Activity (AID 2283074); conditions: primary human keratinocytes with fibroblasts; actives raise or lower the signal;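 for AC50: MMP9 protein level quantified by ELISA in the co-culture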
Procedure, shortened: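 MMP-9 quantified by ELISA after 24 h chemical treatment of primary human skin keratinocyte/fibroblast co-cultures; gain or loss fitted against DMSO, with parallel SRB staining (0.1% SRB, 560 nm) for overt cytotoxicity.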

[15] = read-out: urokinase plasminogen activator (uPA), PLAU (gene 5328); assay: BSK_KF3CT_uPA: BioMAP Diversity Plus: KF3CT Assay for urokinase plasminogen activator (uPA) Biomarker Activity (AID 2283075); conditions: primary human keratinocytes with fibroblasts; actives raise or lower the signal
Procedure, shortened: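 ELISA read-out of uPA 24 h after dosing human skin keratinocytes co-cultured with foreskin fibroblasts. Signal change fitted both ways relative to DMSO; sulforhodamine B on parallel cultures marks overt cytotoxicity.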

[16] = read-out: E-selectin (Homo sapiens) (UniProt P16581); assay: BSK_LPS_Eselectin: BioMAP Diversity Plus: LPS Assay for Eselectin Biomarker Activity (AID 2283077); conditions: primary human HUVEC with PBMC; actives raise or lower the signal
Procedure, shortened: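 ELISA readout of E-selectin, 24 h post-dose, HUVEC + PBMC co-culture (LPS system). Gain or loss of signal vs DMSO baseline, bidirectional fit.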

[17] = BSK_LPS_SRB: Viability Assessment in the BioMAP Diversity Plus: LPS Assay (AID 2283079); conditions: primary human HUVEC with PBMC;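 note: total protein by sulforhodamine B absorbance as a cytotoxicity measure; measured one day after compound addition; fitted in both directions against DMSO so loss or gain of signal counts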
Procedure, shortened: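 HUVEC + PBMC co-culture, LPS-stimulated; compound 24 h. 10% TCA fix, 0.1% SRB stain, A560. Bidirectional fit vs DMSO.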

[18] = read-out: Interleukin-1 alpha (IL1a), IL1A (gene 3552); assay: BSK_LPS_IL1a: BioMAP Diversity Plus: LPS Assay for Interleukin-1 alpha (IL1a) Biomarker Activity (AID 2283080); conditions: primary human HUVEC with PBMC; actives raise or lower the signal
Procedure, shortened: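 HUVEC/PBMC co-culture, LPS system; 24 h after dosing; IL-1a by ELISA; gain or loss of signal fitted bidirectionally vs DMSO baseline.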

[19] = read-out: CD40, CD40 (gene 958); assay: BSK_LPS_CD40: BioMAP Diversity Plus: LPS Assay for CD40 Biomarker Activity (AID 2283076); conditions: primary human HUVEC with PBMC; actives raise or lower the signal
Procedure, shortened: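 ELISA readout of CD40 in HUVEC/PBMC co-culture (BSK_LPS system), 24 h post-dosing; bidirectional curve fit, DMSO baseline; parallel SRB total-protein staining for cytotoxicity.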

Measured: AC50

Sequence of E-selectin (Homo sapiens) (P16581 whole entry, looked up): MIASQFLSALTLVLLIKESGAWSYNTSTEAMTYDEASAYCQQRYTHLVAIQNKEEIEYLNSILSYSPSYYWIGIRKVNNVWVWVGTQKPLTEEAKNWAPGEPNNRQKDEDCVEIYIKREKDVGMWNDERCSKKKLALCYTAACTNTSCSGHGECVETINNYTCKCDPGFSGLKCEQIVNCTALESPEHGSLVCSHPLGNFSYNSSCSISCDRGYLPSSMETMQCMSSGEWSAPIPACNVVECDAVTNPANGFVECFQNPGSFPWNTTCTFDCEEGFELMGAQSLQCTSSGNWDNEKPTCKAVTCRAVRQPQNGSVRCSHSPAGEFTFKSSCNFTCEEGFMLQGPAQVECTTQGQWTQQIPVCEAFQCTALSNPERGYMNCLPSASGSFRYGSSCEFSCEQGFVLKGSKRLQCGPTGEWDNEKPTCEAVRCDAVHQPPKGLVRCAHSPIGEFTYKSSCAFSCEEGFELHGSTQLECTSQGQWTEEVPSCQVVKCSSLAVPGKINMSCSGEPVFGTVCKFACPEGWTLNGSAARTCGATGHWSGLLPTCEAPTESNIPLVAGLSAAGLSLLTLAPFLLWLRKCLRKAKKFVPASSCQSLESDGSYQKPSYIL

CCCCCCCCOC(=O)c1cc(O)c(O)c(O)c1
active: [1] 18.5 µM | [2] 37.8 µM | [3] 19.7 µM | [4] 37.6 µM | [5] 7.8 µM | [6] 15.2 µM | [7] 29.2 µM | [8] 12.3 µM | [9] 15.3 µM | [10] 25.5 µM | [11] 13.2 µM | [12] 8.45 µM | [13] 27.4 µM | [14] 8.92 µM | [15] 18.2 µM | [16] 36.6 µM | [17] 25.6 µM | [18] 20 µM

O=C1CCC(C2CCCCC2)CC1
active: [1] 34.4 µM | [2] 32.7 µM | [4] 33.3 µM | [5] 31.6 µM | [6] 31.7 µM | [8] 31.5 µM | [13] 29.6 µM | [14] 31.8 µM
not listed: [17]
inactive: all other assays above

COc1ccc2cc(S(=O)(=O)N[C@H](CC(=O)N[C@H](Cc3ccc(CN4[C@H](C)CCC[C@@H]4C)cc3)C(=O)N(C)C(C)C)c3ccc4c(c3)OCO4)ccc2c1
inactive: [7] | [10] | [12] | [13] | [15]
active: [1] 27.7 µM | [2] 37.4 µM | [3] 33.3 µM | [4] 31.5 µM | [5] 32.1 µM | [6] 26 µM | [8] 29.3 µM | [9] 31.7 µM | [11] 27.6 µM | [14] 32.8 µM | [19] 11.6 µM | [16] 31.3 µM | [18] 14.5 µM

CC(O)CC(C)(C)O (configuration not stated)
not listed: [11] | [17] | [18]
inactive: all other assays above

CCCC(=O)OCCC(C)C
not listed: [17] | [18]
inactive: all other assays above
